Test results published in PubChem BioAssay AID1159580 (chemical genetic matrix, 2015).
About 2,000 (36%) of roughly 5,500 compounds were called active. Another 18% or so got no clear call; they are omitted. No stated cut-off is given here; in the data, active means normalized growth mostly below about 0.91 (no sharp cut-off); inconclusive means no clear call, values can overlap the other calls; inactive means mostly above about 0.92. This is one part of the list.

Assay: chemical genetic growth profiling, strain panel (AID 1159580);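 further: tested at 20 µM; growth read once vehicle control cultures reached saturation at 30 °C; 1 = growth at the plate median or of vehicle wells; lower values mean less growth of the strain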
Details: growth OD

Measured: normalized growth

Cn1c(=O)c2c(ncn2CCO)n(C)c1=O
inactive: S. cerevisiae deletion strains, locus YJR075W, strain HOC1, active compounds read low 1 | S. cerevisiae deletion strains, locus YKL009W, strain mrt4, active compounds read low 0.99 | S. cerevisiae deletion strains, locus YKL068W, active compounds read low 0.991 | S. cerevisiae deletion strains, locus YKL085W, strain MDH1 (second series), active compounds read low 0.993 | S. cerevisiae deletion strains, locus YKL085W, strain MDH1, active compounds read low 0.993 | S. cerevisiae deletion strains, locus YKL160W, strain elf1, active compounds read low 1.02 | S. cerevisiae deletion strains, locus YKL190W, strain CNB1, active compounds read low 1 | S. cerevisiae deletion strains, locus YKR001C, strain vps1, active compounds read low 0.997 | S. cerevisiae deletion strains, locus YKR026C, strain gcn3, active compounds read low 1.02 | S. cerevisiae deletion strains, locus YKR091W, strain srl3, active compounds read low 1.02 | S. cerevisiae deletion strains, locus YLL001W, strain dnm1, active compounds read low 0.993 | S. cerevisiae deletion strains, locus YLL026W, active compounds read low 1.02 | S. cerevisiae deletion strains, locus YLL041C, strain sdh2, active compounds read low 1.02 | S. cerevisiae deletion strains, locus YLR027C, strain aat2, active compounds read low 1.01 | S. cerevisiae deletion strains, locus YLR039C, strain RIC1, active compounds read low 1.02 | S. cerevisiae deletion strains, locus YLR058C, strain SHM2, active compounds read low 1.01 | S. cerevisiae deletion strains, locus YLR102C, strain apc9, active compounds read low 0.997 | S. cerevisiae deletion strains, locus YLR113W, strain HOG1, active compounds read low 0.988 | S. cerevisiae deletion strains, locus YLR221C, strain rsa3, active compounds read low 1.01 | S. cerevisiae deletion strains, locus YLR258W, strain gsy2, active compounds read low 1.02 | S. cerevisiae deletion strains, locus YLR262C, strain YPT6 (second series), active compounds read low 1.08 | S. cerevisiae deletion strains, locus YLR262C, strain YPT6, active compounds read low 1.01 | S. cerevisiae deletion strains, locus YLR268W, strain sec22, active compounds read low 1.06 | S. cerevisiae deletion strains, locus YLR320W, strain mms22, active compounds read low 1.03 | S. cerevisiae deletion strains, locus YLR330W, strain CHS5, active compounds read low 1 | S. cerevisiae deletion strains, locus YLR342W, strain FKS1 (second series), active compounds read low 0.981 | S. cerevisiae deletion strains, locus YLR342W, strain FKS1, active compounds read low 1.02 | S. cerevisiae deletion strains, locus YLR357W, strain rsc2, active compounds read low 1 | S. cerevisiae deletion strains, locus YLR370C, strain arc18, active compounds read low 1.02 | S. cerevisiae deletion strains, locus YLR371W, strain rom2, active compounds read low 1.01 | S. cerevisiae deletion strains, locus YLR384C, strain iki3, active compounds read low 1.01 | S. cerevisiae deletion strains, locus YLR418C, strain cdc73, active compounds read low 0.985 | S. cerevisiae deletion strains, locus YML016C, strain PPZ1, active compounds read low 1 | S. cerevisiae deletion strains, locus YML032C, strain rad52, active compounds read low 1.03 | S. cerevisiae deletion strains, locus YML120C, strain ndi1, active compounds read low 0.986 | S. cerevisiae deletion strains, locus YML124C, strain tub3, active compounds read low 1 | S. cerevisiae deletion strains, locus YMR058W, strain fet3, active compounds read low 1.02 | S. cerevisiae deletion strains, locus YMR078C, strain ctf18, active compounds read low 0.998 | S. cerevisiae deletion strains, locus YMR125W, strain sto1, active compounds read low 1.02 | S. cerevisiae deletion strains, locus YMR129W, active compounds read low 1.02 | S. cerevisiae deletion strains, locus YMR205C, strain PFK2, active compounds read low 1.02 | S. cerevisiae deletion strains, locus YMR223W, strain ubp8, active compounds read low 0.971 | S. cerevisiae deletion strains, locus YMR231W, strain pep5, active compounds read low 1 | S. cerevisiae deletion strains, locus YMR263W, strain SAP30, active compounds read low 1.02 | S. cerevisiae deletion strains, locus YMR307W, strain GAS1, active compounds read low 0.975 | S. cerevisiae deletion strains, locus YNL067W, strain RPL9B, active compounds read low 1.02 | S. cerevisiae deletion strains, locus YNL071W, strain lat1, active compounds read low 1.01 | S. cerevisiae deletion strains, locus YNL128W, strain TEP1, active compounds read low 1 | S. cerevisiae deletion strains, locus YNL153C, strain GIM3, active compounds read low 1.04 | S. cerevisiae deletion strains, locus YNL183C, strain NPR1, active compounds read low 0.897 | S. cerevisiae deletion strains, locus YNL209W, strain ssb2, active compounds read low 1.01 | S. cerevisiae deletion strains, locus YNL233W, strain BNI4, active compounds read low 1.03 | S. cerevisiae deletion strains, locus YNL248C, strain rpa49, active compounds read low 1.01 | S. cerevisiae deletion strains, locus YNL250W, strain rad50, active compounds read low 0.997 | S. cerevisiae deletion strains, locus YNL271C, strain bni1, active compounds read low 1.01 | S. cerevisiae deletion strains, locus YNL298W, strain CLA4, active compounds read low 1.01 | S. cerevisiae deletion strains, locus YNL307C, strain MCK1, active compounds read low 0.969 | S. cerevisiae deletion strains, locus YNL322C, strain KRE1 (second series), active compounds read low 1.05 | S. cerevisiae deletion strains, locus YNL322C, strain KRE1, active compounds read low 1 | S. cerevisiae deletion strains, locus YNR049C, strain mso1, active compounds read low 1.02 | S. cerevisiae deletion strains, locus YNR052C, strain pop2, active compounds read low 1.01 | S. cerevisiae deletion strains, locus YOL006C, strain TOP1, active compounds read low 0.99 | S. cerevisiae deletion strains, locus YOL012C, strain htz1 1.01 | S. cerevisiae deletion strains, locus YOL147C, strain pex11, active compounds read low 1.01 | S. cerevisiae deletion strains, locus YOR001W, strain rrp6, active compounds read low 1.02 | S. cerevisiae deletion strains, locus YOR061W, strain CKA2, active compounds read low 1.01 | S. cerevisiae deletion strains, locus YOR069W, strain VPS5, active compounds read low 1.01 | S. cerevisiae deletion strains, locus YOR070C, strain gyp1, active compounds read low 1.02 | S. cerevisiae deletion strains, locus YOR080W, strain dia2, active compounds read low 1.04 | S. cerevisiae deletion strains, locus YOR083W, strain WHI5, active compounds read low 1.02 | S. cerevisiae deletion strains, locus YOR106W, strain vam3, active compounds read low 1.03 | S. cerevisiae deletion strains, locus YOR136W, strain idh2, active compounds read low 0.993 | S. cerevisiae deletion strains, locus YOR144C, strain elg1, active compounds read low 0.997 | S. cerevisiae deletion strains, locus YOR184W, strain ser1, active compounds read low 0.956 | S. cerevisiae deletion strains, locus YOR231W, strain MKK1, active compounds read low 0.981 | S. cerevisiae deletion strains, locus YOR265W, strain rbl2, active compounds read low 1.01 | S. cerevisiae deletion strains, locus YOR270C, strain vph1, active compounds read low 1.05 | S. cerevisiae deletion strains, locus YOR290C, strain snf2, active compounds read low 1.03 | S. cerevisiae deletion strains, locus YOR316C, strain cot1, active compounds read low 1 | S. cerevisiae deletion strains, locus YPL051W, strain arl3, active compounds read low 1.01 | S. cerevisiae deletion strains, locus YPL055C, strain LGE1, active compounds read low 0.989 | S. cerevisiae deletion strains, locus YPL078C, strain atp4, active compounds read low 1.02 | S. cerevisiae deletion strains, locus YPL106C, strain sse1, active compounds read low 1.07 | S. cerevisiae deletion strains, locus YPL240C, strain hsp82, active compounds read low 0.985 | S. cerevisiae deletion strains, locus YPL241C, strain CIN2, active compounds read low 1.01 | S. cerevisiae deletion strains, locus YPL256C, strain CLN2, active compounds read low 0.974 | S. cerevisiae deletion strains, locus YPR119W, strain clb2, active compounds read low 1 | S. cerevisiae deletion strains, locus YPR141C, strain kar3, active compounds read low 0.996 | S. cerevisiae deletion strains, locus YPR163C, strain tif3, active compounds read low 1.02 | S. cerevisiae deletion strains, locus YPR167C, strain met16, active compounds read low 0.997 | S. cerevisiae deletion strains, strain wtn01, active compounds read low 1.03 | S. cerevisiae strains, strain wild type, active compounds read low 0.998
